Only some compounds are listed: those with a hit (about 19% of all), similar ones and a draw of the others.
HT1080 IDH1KD tx: qHTS for induction of synthetic lethality in tumor cells producing 2HG: qHTS for the HT-1080-IDH1KD cell line | HT-1080 IDH1 knockdown viability, ATP luminescence, 48 h | Potency, µM (titrated, usually from 46.1 µM), for the others: top-dose activity, negative = toxicity, hits mostly cytotoxic | actives 2% (n = 360,000) | AID 686971, 2013;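 further: potency means the concentration at half of the fitted maximal effect; 0% = DMSO wells and -100% = cell-free medium wells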
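% activity derives from luminescence (CellTiter-Glo), normalised to DMSO and no-cell wells. HT-1080-IDH1KD cells, 750/well, had 48 h compound exposure at 37 °C.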
IL1B secr inh: qHTS for Inhibitors of Inflammasome Signaling: IL-1-beta AlphaLISA Primary Screen; activity change, % at 57.5 µM; AID 743279, 2014; actives 4.7% (n = 360,000); THP-1 LPS/ATP IL-1B secretion, AlphaLISA, 16 h; stronger effect = lower value; in the data active means activity change below about -50%; inconclusive means mostly about -30% to -49%
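THP-1 cells pretreated 1 hr with compounds (up to 57.5 uM final), then stimulated with LPS (250 ng/mL final) plus ATP (1.25 mM final); secreted IL-1B measured by AlphaLISA after 16 hr, decreased signal indicating inhibition.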
DT40 TDP1 CPT: qHTS for Inhibitors of human tyrosyl-DNA phosphodiesterase 1 (TDP1): qHTS in cells in presence of CPT; Potency, µM (highest dose often 46.2 µM), for the others: at the highest dose activity change, negative = growth inhibition, actives largely listed as inhibitors; chicken DT40 Tdp1-/-;hTDP1 cells + 20 nM CPT, ATP luminescence, 48 h; actives 12% (n = 420,000); AID 686979, 2013; further: potency means the concentration at half of the fitted maximal effect; nearly all actives have a fitted effect of over 55% in size
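Chicken DT40 Tdp1-/- cells complemented with human TDP1, 400 cells/well, exposed to compounds plus 20 nM camptothecin for at least 48 h at 37 C; viability read as ATP content by CellTiter-Glo luminescence.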
uPA generation: qHTS for Inhibitors of Cell Surface uPA Generation; Potency, µM (titrated, usually from 38.3 µM), without a hit: top-dose activity change, negative = inhibition, hits mostly inhibitors; cell surface uPA generation assay, qHTS; actives 0.31% (n = 330,000); active means well fitted inhibition curve with a large enough effect; inconclusive means small, poorly fitted or top-dose-only effect; inactive means no such curve, though single readings can be large or run the other way; tested in mouse RAW 264.7 cells; further: potency means the concentration at half of the fitted maximal effect; nearly all actives have a fitted effect of over 55% in size
HT1080-NT tox: qHTS for induction of synthetic lethality in tumor cells producing 2HG: qHTS for the HT-1080-NT fibrosarcoma cell line. HT-1080-NT fibrosarcoma viability, CellTiter-Glo ATP luminescence, 48 h. Potency, µM (titrated, usually from 46.1 µM), for the others: top-dose activity, negative = less viability, actives largely listed as cytotoxic. actives 1.6% (n = 360,000). AID 686970, 2013;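 further: NT is the 2HG producing partner of a matched IDH1 knockdown line; potency means the concentration at half of the fitted maximal effect; 0% = DMSO-treated cells and -100% = media-only wells without cells; nearly all actives have a fitted effect of over 55% in size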
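Toxicity toward the 2HG-producing NT line was scored as %Activity, normalised to DMSO and no-cell wells, from CellTiter-Glo luminescence after 48 hours' treatment.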
DT40 TDP1 no CPT: qHTS for Inhibitors of human tyrosyl-DNA phosphodiesterase 1 (TDP1): qHTS in cells in absence of CPT. DT40 Tdp1-/- hTDP1 cells, no CPT, ATP luminescence, 48 h. Potency, µM (highest dose often 46.2 µM), inactives show top-dose activity change, negative = growth inhibition, actives largely listed as inhibitors. actives 15% (n = 420,000); further: potency means the concentration at half of the fitted maximal effect; nearly all actives have a fitted effect of over 55% in size
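Compound effects on proliferation are scored in DT40 Tdp1-/-;hTDP1 cells in the absence of CPT. ATP levels (CellTiter-Glo luminescence) are recorded after a ≥48 hr, 37 °C incubation.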
* marks the source's active call; other numbers are inactive results; ? = inconclusive; · = not tested or not shown; ! = a repeat was not active; [ ] = another dose, or the depositor's remark. Unless noted, the call rests on the fitted dose curve; in most records, active means well fitted curve in the direction sought with a large enough effect; inconclusive means small, poorly fitted or top-dose-only effect, or another doubt; inactive means no such curve, though single readings can be large; an effect the other way counts as inactive or inconclusive. Unless noted, on the % scale 0 is the no-effect control and ±100 the full control effect.

SMILES	HT1080 IDH1KD tx	IL1B secr inh	DT40 TDP1 CPT	uPA generation	HT1080-NT tox	DT40 TDP1 no CPT
CC(C)c1ccc(C(c2c(O)c3ccccc3oc2=O)c2c(O)c3ccccc3oc2=O)cc1	-6%	20	-25%	·	0%	?
CN(Cc1ccccc1)C(=O)c1ccc(NC(=O)C2CCN(C(=O)OC(C)(C)C)CC2)cc1	-22%	46	23µM*	-2%	-19%	15µM*
CCOC(=O)n1c(=O)oc2ccc(Cl)cc21	?	-7	-20%	-7%	-5%	-18%
O=C(C1CCN(S(=O)(=O)c2ccc(Br)s2)CC1)N1CCN(c2ccc(F)cc2)CC1	·	·	?	·	·	21µM*
CCCCCn1c(=O)c(C(=O)NCc2ccco2)c(O)c2ccccc21	11%	89	?	6%	3%	16µM*
CCOc1ccc(C2c3c(-c4ccccc4O)n[nH]c3C(=O)N2Cc2ccncc2)cc1 (stereo not given)	·	·	7.3µM*	·	·	5.2µM*
COC(=O)C1=C(c2ccc(OC)c(OC)c2)C[C@@H]2CC[C@H]1N2C(=O)NCCOc1ccccc1	15%	4	?	15%	13%	-22%
Nc1ccc(N)cc1	·	·	-22%	·	·	-17%
O=C(NCc1cccnc1)c1ccc(-c2ccc(F)c(F)c2)c2ccoc12	?	-2	5.8µM*	·	?	4.6µM*
CN1CCN(c2cccc3c2C(=O)c2ccccc2C3=O)CC1	-18%	-60*	?	-22%	-21%	-18%
CCOC(=O)[C@]12Cc3cc(Cl)ccc3[C@H]1N(C1CCCCC1)C(=O)c1cc(OC)ccc12	1.8µM*	-110*	0.52µM*	·	2.3µM*	0.52µM*
COc1cc2c(ccc3c4cc(OC)c(OC)cc4c[n+](C)c23)cc1O	?	-20	1.3µM*	-11%	-25%	1.2µM*
COc1ccc(NC(=O)N2CCN(c3nc(-c4cccc(OC)c4)cs3)CC2)cc1	?	-93*	23µM*	·	-10%	18µM*
CCOC(=O)c1cc2c(cn1)[nH]c1ccccc12	-6%	5	?	14%	0%	18µM*!
CC(C)CCN1CCN(Cc2c(F)cccc2Cl)CC1CCO (stereo not given)	-1%	-2	-9%	6%	-10%	-6%
O=C1NC(=O)C(=Cc2ccc(-c3ccc(Cl)cc3)o2)C(=O)N1	7%	-108*	5.8µM*	-6%	1%	8.2µM*
O=[N+]([O-])CCO	6%	22	-13%	3%	19%	-15%
COCCNC(=O)N1[C@H]2CC[C@@H]1C(C(=O)OC)=C(c1ccc(OC)c(OC)c1)C2	21%	19	1%	0%	18%	0%
COc1ccc(Cl)cc1NC(=O)CN(C)C(=O)c1ccc(N2CCCCC2)c([N+](=O)[O-])c1	-17%	-14	9.2µM*	?	-13%	16µM*
NC(N)=NN=C(/C=C/c1ccc([N+](=O)[O-])o1)/C=C/c1ccc([N+](=O)[O-])o1	·	·	3µM*	·	·	3µM*
Cc1cc(N(CCCl)CCCl)ccc1C=NNC(=O)Cc1cc(=O)oc2cc(O)ccc12	-22%	-59*	12µM*	-14%	-17%	?
O=c1cc(-c2ccccc2Cl)oc2c(NS(=O)(=O)c3cc(Cl)cc(Cl)c3O)ccc(O)c12	?	2	9.2µM*	?	3.3µM*	12µM*
C(=NC1CCCCC1)c1c[nH]c2ccccc12	10%	16	0%	2%	4%	3%
Cc1ccc(NC(=O)Cn2c(=O)oc3cc(S(=O)(=O)N4CCCCCC4)ccc32)cc1Cl	·	·	12µM*	·	·	21µM*
CC(C)OC(=O)c1c(N)n(Cc2ccco2)c2nc3ccccc3nc12	1%	-19	?	6%	-2%	?
SMILES	HT1080 IDH1KD tx	IL1B secr inh	DT40 TDP1 CPT	uPA generation	HT1080-NT tox	DT40 TDP1 no CPT
O=C1NC2CCCCN2C12CCN(CCCN1c3ccccc3CCc3ccc(Cl)cc31)CC2 (stereo not given)	·	·	?	·	·	24µM*
CN1C(=O)C(=Cc2ccc(Sc3ccccc3)o2)C(=O)N(C)C1=O	-4%	-6	?	2%	8%	?
O=C(/C=C/c1c[nH]c2ccccc12)c1c(O)n(CCc2ccccc2)c(=O)[nH]c1=O	15%	·	2%	-3%	9%	-14%
CC(C)c1ccc(Cc2cn3cc(-c4cc5ccccc5oc4=O)nc3s2)cc1	·	·	0.26µM*	·	·	0.18µM*
N#CC1=C(N)Oc2c(c(=O)sc3ccccc23)C1c1ccncc1 (stereo not given)	21µM*	27	?	-8%	?	?
C[C@H]1CC[C@@H]2[C@@H](C)[C@H]3[C@H](C[C@H]4[C@@H]5CC=C6C[C@@H](O[C@@H]7O[C@H](CO)[C@H](O)[C@H](O[C@@H]8O[C@H](CO)[C@@H](O)[C@H](O)[C@H]8O)[C@H]7O[C@@H]7O[C@@H](C)[C@H](O)[C@@H](O)[C@H]7O)CC[C@]6(C)[C@H]5CC[C@]34C)N2C1	-11%	-98*	15µM*	-6%	3%	?
CCCCCC1(C(C)C)C(=O)NC(=S)NC1=O	8%	44	-3%	6%	12%	-1%
CN1CCCC2(CCN(C(=O)c3ccncc3)CC2)C1	·	·	-2%	·	·	4%
CCc1cccc(C)c1N(C(=O)CCl)C(C)COC (stereo not given)	·	·	?	·	·	-17%
OCc1cnc[nH]1	-6%	15	4%	24%	0%	-3%
Cc1cc(OCC(=O)NCc2ccncc2)c2c3c(c(=O)oc2c1)CCCC3	11%	-1	?	11%	12%	?
COC(=NC1CCCC1)C(O)c1c[nH]c2ccccc12 (stereo not given)	2%	0	?	1%	-1%	-25%
CN1CC(C(=O)c2ccccc2)C(c2ccccc2)C1 (stereo not given)	19%	-13	?	-11%	9%	?
CC(C)(C)NC(=O)CN1CCCN(C(=O)COc2ccc(Cl)c3ccccc23)CC1	4%	0	?	2%	0%	?

From PubChem BioAssay
